High-throughput results: PubChem BioAssay, National Center for Advancing Translational Sciences (NCATS)
RORgamma inh: qHTS for inhibitors of ROR gamma transcriptional activity; Potency, µM (highest dose often 53.6 µM), most hits filed as inhibitors; AID 2551, 2010; 310,000 tested, 5.4% active; Drosophila S2 Gal4-RORgamma UAS-luciferase reporter, 20 h; Nuclear receptor ROR-gamma (Mus musculus), P51450; also: nearly all actives have a fitted effect of over 60% in size
Target sequence (P51450 whole entry, looked up, the tested form may be a part): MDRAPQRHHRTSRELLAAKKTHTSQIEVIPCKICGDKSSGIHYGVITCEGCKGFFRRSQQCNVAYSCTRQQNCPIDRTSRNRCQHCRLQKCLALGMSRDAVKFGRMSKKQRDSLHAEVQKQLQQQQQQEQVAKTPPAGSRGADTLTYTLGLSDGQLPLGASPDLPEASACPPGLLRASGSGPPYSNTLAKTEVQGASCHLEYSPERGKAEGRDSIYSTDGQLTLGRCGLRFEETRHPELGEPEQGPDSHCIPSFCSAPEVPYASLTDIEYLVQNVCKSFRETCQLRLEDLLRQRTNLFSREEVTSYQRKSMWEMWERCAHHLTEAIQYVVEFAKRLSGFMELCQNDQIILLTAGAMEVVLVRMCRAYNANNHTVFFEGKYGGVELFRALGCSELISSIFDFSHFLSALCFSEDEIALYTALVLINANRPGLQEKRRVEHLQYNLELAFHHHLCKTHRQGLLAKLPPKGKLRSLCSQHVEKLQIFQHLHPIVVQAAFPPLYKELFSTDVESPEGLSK
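Compounds are pin-transferred onto Drosophila Schneider cells expressing a copper-inducible Gal4–ROR gamma transactivation domain fusion. After 1 hr, copper sulfate is added to 700 uM final; luciferase is read 20 hr later.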
KinaseGlo FLuc: Counterscreen for Luciferase (Kinase-Glo TM) Inhibition; 200,000 tested, 0.28% active; Luciferin 4-monooxygenase (Photuris pensylvanica), Q27757; Potency, µM (doses to about 38.3 µM), usual class: inhibitors; Kinase-Glo luciferase, ATP luminescence, 8 min; also: nearly all actives have a fitted effect of over 60% in size
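Kinase-Glo luciferase light output from ATP and luciferin was measured with 10 uM ATP, within the enzyme's linear range. Buffer: 50 mM imidazole pH 7.2, 50 mM KCl, 7 mM MgCl2, 0.01% Tween 20, 0.05% BSA; luminescence read after 8 min at ambient temperature.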
VP16 counter: VP16 counterscreen qHTS for inhibitors of ROR gamma transcriptional activity; Drosophila S2 Gal4-VP16 UAS-luciferase, luminescence, 20 h; 310,000 tested, 3.5% active; Potency, µM (titrated, usually from 53.6 µM), actives largely listed as inhibitors;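 also: Gal4-VP16 expression switched on by copper sulfate through the metallothionein promoter; nearly all actives have a fitted effect of over 50% in size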
Each line names hits and unclear results; the compound was inactive in the other large screens. Only some compounds are listed: those with a hit (about 6.4% of all), similar ones and a draw of the others. Calls follow the shape of the dose curve; as a rule, active = well fitted curve in the direction sought with a large enough effect; inconclusive = small, poorly fitted or top-dose-only effect, or another doubt; inactive = no such curve, though single readings can be large; an effect the other way counts as inactive or inconclusive.

COc1ccc(C(=O)NC(=S)NNC(=O)c2ccc(NC(C)=O)cc2)cc1Br	RORgamma inh 7.94µM, VP16 counter inconclusive
Oc1c(N=NC(=S)Nc2ccccc2F)c2ccccc2n1Cc1ccccc1F	RORgamma inh 2.51µM, VP16 counter 3.98µM (no result: KinaseGlo FLuc)
COc1ccc(OC)c(Nc2nc(-c3sc(NC(=O)CC(C)C)nc3C)cs2)c1	none
Cc1cccc(NC(=O)c2ccccc2O)c1C	RORgamma inh inconclusive, VP16 counter 1.1µM
O=C1NC2(CCCCCC2)N=C1c1ccc(Br)cc1	none
CC(=O)N[C@@H](Cc1c[nH]c2ccccc12)C(=O)NC1CC1	none (no result: KinaseGlo FLuc)
Cc1nc(-c2cccnc2)sc1C(=O)Nc1ccc(C(F)(F)F)cc1	none
COc1ccc2nc(C)cc(Sc3nc4ccccc4s3)c2c1	RORgamma inh 14.1µM, VP16 counter inconclusive (no result: KinaseGlo FLuc)
O=C1N/C(=N\N=C\c2ccco2)SC1Cc1ccccc1[N+](=O)[O-] (centres undefined)	RORgamma inh 3.16µM, VP16 counter 5.01µM (no result: KinaseGlo FLuc)
CC(=O)c1c(C)[nH]c(C(=O)OCC(=O)Nc2sc3c(c2C#N)CCC(C)C3)c1C (centres undefined)	none (no result: KinaseGlo FLuc)
N#CC1=C(N)C2=CCCC[C@H]2[C@H](c2ccc(Br)cc2)C1(C#N)C#N	RORgamma inh inconclusive, VP16 counter 5.01µM
C/C(CCN1CCCc2nc(C)c(C)cc21)=N\OC[C@@H](O)[C@@H]1O[C@@H]2OC(C)(C)O[C@@H]2[C@H]1O	none (no result: KinaseGlo FLuc)
Cn1c(-c2ccc(Cl)nc2)nc2cc(Cl)ccc21	none (no result: KinaseGlo FLuc)
OC(CNCCC1C=Nc2ccccc21)Cn1c2ccc(Cl)cc2c2cc(Cl)ccc21 (centres undefined)	RORgamma inh inconclusive, VP16 counter 13µM
CCOc1ccccc1CN1C(=O)NC2(CCCCCC2)C1=O	none (no result: KinaseGlo FLuc)
Cc1cccc(NC(=S)NCc2ccc3c(c2)OCO3)c1	RORgamma inh 11µM, VP16 counter 16µM
O=C(NC(=S)Nc1cccc(C(F)(F)F)c1)c1ccc2nonc2c1	RORgamma inh 3.2µM, VP16 counter 10µM (no result: KinaseGlo FLuc)
CNC(=S)NNC(=O)CSCc1c(Cl)cccc1Cl	RORgamma inh 11µM, VP16 counter 20µM (no result: KinaseGlo FLuc)
Cc1nc(-c2ccc(S(=O)(=O)NCc3ccccn3)s2)cs1	RORgamma inh 10µM, VP16 counter inconclusive (no result: KinaseGlo FLuc)
O=C(CSc1ccc(F)cc1)NCCSc1ccccc1	none
C=CCn1c(C2CCCCC2)n[nH]c1=S	RORgamma inh 4µM, VP16 counter inconclusive
C[C@H](NC(=O)[C@@H](N)Cc1ccc(O)cc1)C(=O)NCC(=O)N[C@H]1CSSC[C@@H](C(=O)O)NC(=O)[C@H](CO)NC(=O)[C@H]([C@@H](C)O)NC(=O)[C@H](Cc2ccccc2)NC(=O)[C@H]([C@@H](C)O)NC(=O)[C@H](CCCCN)NC(=O)[C@@H](Cc2c[nH]c3ccccc23)NC(=O)[C@H](Cc2ccccc2)NC(=O)[C@H](Cc2ccccc2)NC(=O)[C@H](CC(N)=O)NC(=O)[C@H](CCCCN)NC1=O	none (no result: KinaseGlo FLuc)
O=C(NNc1ncnc2c1cnn2-c1cccc(Cl)c1)c1ccco1	RORgamma inh 5.01µM, VP16 counter 7.08µM (no result: KinaseGlo FLuc)
CC(C(=O)NCc1cccnc1)c1ccc([N+](=O)[O-])cc1 (centres undefined)	none (no result: KinaseGlo FLuc)
Cc1ccc(CNC(=O)CCCc2cn(C)c3ccccc23)cc1	none (no result: KinaseGlo FLuc)
O=C(N/N=C/c1ccccc1)C(O)c1ccccc1 (centres undefined)	none (no result: KinaseGlo FLuc)
O=C(NCCc1ccccc1)c1ccc2nc(N3CCOCC3)sc2c1	VP16 counter inconclusive (no result: KinaseGlo FLuc)
CCCCCC(=O)NNC1CC(=O)N(c2ccccc2)C1=O (centres undefined)	none (no result: KinaseGlo FLuc)
Cc1ccc2cccc(NC(=S)NC(=O)c3ccnn3C)c2n1	RORgamma inh inconclusive, VP16 counter inconclusive
